Our source for the z-score values is PubChem BioAssay.

Assay [1] can be described thus: A549 cell viability effects, profiling panel, calcein-AM fluorescence, 48 h, basal (AID 1162). The note with it: higher = more signal.
Assay [2] in a line: adipocyte viability effects, profiling panel, cell-based, 3T3-L1 adipocytes, calcein-AM fluorescence, 48 h, basal (AID 1163). The note with it: 3T3-L1 adipocytes viability, higher = more signal.
A short description of assay [3]: HepG2 cell viability effects, profiling panel, calcein-AM fluorescence, 48 h, basal (AID 1164). Particulars: higher = more signal.
The nature of assay [4]: MM1S cell viability effects, profiling panel, calcein-AM fluorescence, 48 h, basal (AID 1165).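 Also: viability of MM1S multiple myeloma cells under basal unstimulated conditions.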 The note with it: higher = more signal.
Assay [5] can be described thus: basal RPMI8226 viability, no added stimulus, profiling panel, cell-based, calcein-AM fluorescence, 48 h, PK04 Diversity Set (AID 1166).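 Also: cells grown under basal conditions without added stimulus.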 Particulars: RPMI8226 myeloma viability, higher = more signal.
A short description of assay [6]: basal HepG2 mitochondrial membrane potential changes, profiling panel, cell-based, JC-1 fluorescence, 24 h, 100 nL compound (AID 1167). Particulars: higher = more signal.
Assay [7] can be described thus: basal 3T3-L1 adipocyte mitochondrial potential changes, profiling panel, cell-based, JC-1 fluorescence, 3T3-L1 adipocytes, 24 h, 100 nL compound (AID 1168). Particulars: JC-1 mitochondrial fluorescence, higher = more signal, called active from +8 up or from −8 down.
The nature of assay [8]: basal RPMI8226 mitochondrial membrane potential changes, profiling panel, cell-based, JC-1 fluorescence, 24 h, 100 nL compound (AID 1169). The note with it: RPMI8226 myeloma, JC-1 mitochondrial potential fluorescence, higher = more signal.
A short description of assay [9]: basal MM1S mitochondrial membrane potential changes, profiling panel, cell-based, JC-1 fluorescence, 24 h, 100 nL compound (AID 1170). Particulars: higher = more signal.
Assay [10] is described as follows: A549 lung cancer cell viability effects, profiling panel, resazurin fluorescence, 24 h, PK04 Diversity Set (AID 1171). The note with it: higher = more signal, called active from +8 up or from −8 down.

SMILES strings stand for the structures. Active and inactive are the calls of the source.
Also: test concentration not given here.

In the case of `CCOC(=O)C[C@H]1[C@H](OC(=O)c2ccc(C(=O)c3ccccc3)cc2)[C@@H](NC(=O)c2ccc(-c3ccccc3)cc2)c2cc(OCCCO)ccc2N1C(=O)Cc1ccc(OC)cc1`, the z-score in assay [1] is -0.61; in assay [2], 0.122; in assay [3], -0.461; in assay [4] it was 0.727; in assay [5], -0.205; in [6], 1.57. The z-score in assay [7] is -0.0721 (inactive); in [8], -0.807; in assay [9] it was -0.551; in [10], -0.131 (inactive).

In the case of `C=C(COC)/C(=C/C[C@H](OC(=O)c1ccncc1)c1ccccc1OCCO)c1cc(C(=O)OC)ccc1OC`, the z-score is -0.0954 in assay [1]; 0.0589 in assay [2]; -0.0472 in [3]; -3.34 in assay [4]; -1.58 in assay [5]; 1.94 in assay [6]. Besides, the z-score was -0.658 (inactive) in assay [7], -0.596 in [8], -0.159 in assay [9] and 0.315 (inactive) in assay [10].

As for `COc1ccc([Si](C)(C)[C@@H]2[C@@H](CCO)O[C@]3(C(=O)N(Cc4ccccc4)c4ccc(NC(=O)[C@H](C)O)cc43)[C@H]2C)cc1`, the z-score in [1] is -2.21; in [2], 0.641; in assay [3] it was -4.61; in assay [4] it was -2.62; in assay [5], -4.3; in [6] it was -2.7. The z-score in assay [7] is -0.241 (inactive); in [8], -0.972; in [9], -2.15; in assay [10], -3.3 (inactive).

Consider `CO[C@H]1O[C@H](CO)[C@@H](OC(=O)Nc2ccc3c(c2)OCO3)[C@H](OC(=O)Nc2ccc3c(c2)OCO3)[C@@H]1OC(=O)Nc1ccc2c(c1)OCO2`, for which the z-score in assay [1] is -0.077; in [2], 0.0003; in assay [3], -0.797; in [4], -1.89; in assay [5], -1.84; in assay [6] it was -1.14. Also, the z-score was -0.13 (inactive) in assay [7], -0.538 in assay [8], -0.357 in [9] and -0.333 (inactive) in assay [10].

For the compound `COC(=O)[C@@]1(Cc2ccc(OC)cc2)[C@H]2c3cc(C(=O)N4CCCC4)n(CCc4c[nH]c5ccc(OC)cc45)c3C[C@H]2CN1C(=O)c1ccccc1`, the z-score is -1.19 in assay [1]; -0.791 in assay [2]; -0.636 in [3]; -1.52 in assay [4]; -3.62 in assay [5]; -0.205 in assay [6]. In addition, the z-score in assay [7] is -1.04 (inactive); in assay [8] it was -0.819; in [9], -1.86; in [10], -2.3 (inactive).

Regarding `CCOC(=O)C[C@H]1[C@H](OC(=O)c2cc3ccccc3oc2=O)[C@@H](NC(=O)CC(C)C)c2cc(OCCCO)ccc2N1C(=O)c1ccc2ccccc2n1`, the z-score in assay [1] is -0.326; in assay [2], -0.166; in [3], 0.311; in [4], -0.18; in assay [5] it was 0.156; in assay [6] it was -0.858. In addition, the z-score in assay [7] is -0.415 (inactive); in assay [8] it was -0.272; in assay [9] it was -0.692; in [10], -0.103 (inactive).

On to `COC(=O)[C@@]1(Cc2ccccc2)[C@H]2c3cc(C(=O)N(C)C)n(Cc4ccc(C)o4)c3C[C@H]2CN1C(=O)c1ccccc1`, for which the z-score was -2.02 in [1]; 0.827 in [2]; -0.735 in [3]; -1.01 in assay [4]; -3.69 in [5]; 0.598 in assay [6]. Moreover, the z-score in [7] was -2.61 (inactive); in assay [8], -0.951; in assay [9], -1.88; in [10] it was -1.42 (inactive).

Consider `COc1cc2c(cc1O)C=[N+](Cc1sc3ccccc3c1Cl)CC2`, for which the z-score in assay [1] is -0.47; in assay [2] it was 0.425; in assay [3] it was -0.349; in [4], -0.278; in assay [5] it was -0.133; in assay [6] it was -1.06. For the same compound, the z-score in assay [7] is -0.501 (inactive); in [8], -0.143; in assay [9], -0.598; in [10], 0.33 (inactive).

Consider `COC(=O)C1=CC(CCCO)=CC(c2ccc(CN3CCCC3)cc2)N(Cc2cccc(OC(F)(F)F)c2)C=C1C(=O)OC` (stereo not given), for which the z-score was 0.589 in assay [1]; -0.0684 in [2]; 1.34 in [3]; 1.04 in assay [4]; -0.413 in assay [5]; 3.57 in [6]. For the same compound, the z-score in assay [7] was 0.395 (inactive); in assay [8], 0.121; in [9], 0.593; in assay [10], -1.16 (inactive).

Take `COc1ccc(C#Cc2ccc3c(c2)[C@]2(C(=O)N3)[C@H](c3ccc(O)cc3)N3[C@H](c4ccccc4)[C@H](c4ccccc4)OC(=O)[C@H]3[C@@H]2C(=O)Nc2nc3ccccc3s2)cc1`: the z-score in assay [1] is 0.453; in assay [2], 1.89; in [3] it was -0.0578; in assay [4], -1.4; in assay [5] it was -2.6; in [6], -2.28. The z-score was 0.0579 (inactive) in assay [7], -0.429 in assay [8], 0.0506 in [9] and -1.21 (inactive) in assay [10].

Consider `COCCOC(=O)N1C(=O)[C@@]2(c3cc(C#CCCO)ccc31)[C@H](c1ccc(OCCO)cc1)N1[C@H](c3ccccc3)[C@H](c3ccccc3)OC(=O)[C@H]1[C@@H]2C(=O)Nc1nc2ccccc2s1`, for which the z-score in assay [1] is -0.255; in assay [2] it was 0.561; in assay [3], 0.779; in [4], -0.981; in assay [5], -0.0413; in [6], -3.68. The z-score in assay [7] is -1.38 (inactive); in assay [8], -0.78; in assay [9] it was -1.81; in assay [10], -0.5 (inactive).

Turning to `CCCCC(CC)C(O)C1C=CC2C(=O)N(C)C(=O)C2N1Nc1ccccc1` (stereo not given), the z-score is -0.959 in assay [1]; -1.12 in [2]; -0.195 in assay [3]; -0.0591 in [4]; -0.885 in [5]; -1.02 in assay [6]. Moreover, the z-score in assay [7] is -1.03 (inactive); in assay [8] it was -0.3; in assay [9], -0.348; in [10] it was -0.83 (inactive).

`NC(=O)[C@@]1(Cc2ccccc2)COC(c2ccc(OCCCO)cc2)=N1`: the z-score was -0.291 in [1]; -0.0025 in [2]; 0.532 in [3]; 0.064 in assay [4]; -0.453 in [5]; -0.798 in [6]. Moreover, the z-score in [7] was -0.392 (inactive); in assay [8], -0.759; in [9], -0.172; in [10] it was 0.138 (inactive).

Turning to `CC(C)c1ccc(NN2C(C(O)c3ccc(C#N)cc3)C=CC3C(=O)N(c4ccccc4)C(=O)C32)cc1` (stereo not given), the z-score in assay [1] is -0.0204; in assay [2], -0.708; in [3], -0.21; in assay [4], -0.303; in [5], -0.0634; in [6], -1.22. Further, the z-score in assay [7] is -0.662 (inactive); in assay [8], 0.629; in [9], 0.179; in [10], -1.28 (inactive).

For the compound `C=C(C(=O)CC[C@H](OC(=O)c1ccccc1-c1ccccc1C(=O)O)c1cccc(OCCO)c1)C(C)C`, the z-score was -0.613 in assay [1]; 0.422 in [2]; -0.502 in assay [3]; -3.07 in assay [4]; -1.52 in [5]; -1.68 in [6]. For the same compound, the z-score is -0.156 (inactive) in assay [7], 0.248 in assay [8], 0.618 in assay [9] and -0.701 (inactive) in [10].

Regarding `CCCCCN1CC=CC23O[C@@H]4/C=C\CCCOC(=O)C4[C@H]2C(=O)N(C(C)CO)[C@@H]3C1=O` (stereo not given in full), the z-score in assay [1] was 0.327; in [2], -0.0628; in assay [3], -0.0728; in assay [4], 1.16; in assay [5] it was 0.15; in [6], 0.37. In addition, the z-score is 0.0667 (inactive) in [7], 1.08 in [8], -1.13 in [9] and 0.423 (inactive) in assay [10].
